Source: PubChem
ClpP mod = qHTS Assay for Activators of ClpP. hit rate 1.9% among 340,000. purified B. subtilis ClpP, FRET peptide cleavage, 20 min. Potency, µM (titrated, usually from 57.5 µM), inactives show top-dose activity change, negative = active; active = well fitted falling curve with a large enough effect; inconclusive = small, poorly fitted or top-dose-only effect; inactive = no such curve, though single readings can be large or run the other way; also: the source files actives as falling curves though it sought activators and does not explain the sign; nearly all actives have a fitted effect of over 65% in size
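ClpP 10 microg/mL final, pH 8 Tris/KCl buffer with BSA, glycerol, Tween-20; compound pinned in; FRET-FV substrate; RT 20 min; Ex320/Em430; ΔFRET vs ADEP 5.8 microM, DMSO, no enzyme.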
TDP1 block = TDP1 (human) enzyme inhibition. hit rate 0.28% among 350,000. recombinant TDP1, AlphaScreen DNA substrate cleavage. Potency, µM (series often up to 130 µM), for the others: top-dose activity change, negative = inhibition, most hits filed as inhibitors. Q9NUW8. AID 485290; active = well fitted curve in the direction sought with a large enough effect; inconclusive = small, poorly fitted or top-dose-only effect, or another doubt; inactive = no such curve, though single readings can be large; an effect the other way counts as inactive or inconclusive; also: % is scaled to controls: 0 for no effect and ±100 for the full control effect; nearly all actives have a fitted effect of over 40% in size
Target sequence (Q9NUW8 whole entry, looked up): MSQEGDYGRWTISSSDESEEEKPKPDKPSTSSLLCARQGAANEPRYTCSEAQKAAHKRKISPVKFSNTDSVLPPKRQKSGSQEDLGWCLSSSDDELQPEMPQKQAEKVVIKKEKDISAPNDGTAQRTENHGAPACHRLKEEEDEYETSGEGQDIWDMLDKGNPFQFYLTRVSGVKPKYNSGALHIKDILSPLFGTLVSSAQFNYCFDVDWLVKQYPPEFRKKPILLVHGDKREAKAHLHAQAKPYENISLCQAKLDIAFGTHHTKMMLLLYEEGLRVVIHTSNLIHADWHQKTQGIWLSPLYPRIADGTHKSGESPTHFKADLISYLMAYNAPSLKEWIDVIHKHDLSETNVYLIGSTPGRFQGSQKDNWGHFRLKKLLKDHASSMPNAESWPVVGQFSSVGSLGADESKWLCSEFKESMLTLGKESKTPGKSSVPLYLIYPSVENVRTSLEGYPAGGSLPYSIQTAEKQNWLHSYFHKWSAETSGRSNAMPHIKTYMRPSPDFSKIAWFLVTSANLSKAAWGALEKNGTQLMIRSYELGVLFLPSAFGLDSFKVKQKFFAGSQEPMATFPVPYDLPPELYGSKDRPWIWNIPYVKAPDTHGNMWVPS
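Recombinant human Tdp1 (E. coli-expressed, 1 nM final) preincubated with compounds 15 min at room temperature, then 5'-biotin/3'-phosphotyrosine-FITC DNA substrate (15 nM final) added for 5 min. AlphaScreen beads (10 ug/ml final) added 10 min; cleavage lowers signal.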
Rango-impB inh = prevents formation of the Rango-importin beta complex; Q14974; Rango CFP/YFP FRET sensor + importin beta, 45 min; Potency, µM (top dose mostly 92.2 µM), for inactives: at the top dose inhibition of complex formation; hit rate 0.031% among 340,000; AID 540263;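 also: 0% = DMSO wells and 100% = buffer wells lacking importin beta; nearly all actives have a fitted effect of over 15% in size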
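FRET biosensor (snurportin 1 IBB flanked by EYFP and cerulean), 50 nM, with compound 5 min, then 0.125 microM importin beta in PBS, 1 mM DTT, 0.02% Tween-20, 0.1% BSA. CFP/YFP ratio read after 45 min at room temperature; pre-read flags interference.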
Rango dissoc inh = inhibition of RanGTP-driven Rango-importin beta dissociation | O95149+P62826 | Biochemical FRET Rango-importin beta, RanGTP-induced dissociation | Potency, µM (titrated, usually from 46.1 µM), without a hit: at the top dose activity change, negative = inhibition | hit rate 0.071% among 340,000; also: % of control where 0% means no effect; nearly all actives have a fitted effect of over 45% in size
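Rango/importin beta premix (0.1/0.25 uM final), PBS + 1 mM DTT + 0.02% Tween-20 + 0.1% BSA; cpd 5 min RT; FRET pre-read; + RanGTP-RCC1 (0.6 uM Ran, 2 mM GTP, 0.2 uM RCC1); 45 min RT; FRET post-read, ex 430, em 486/530 nm.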
TSG101-PTAP inh = blocks PTAP/TSG101 interaction to inhibit HIV-1 budding; Q99816; 340,000 tested, under 10 active; AID 493005; Potency, µM (highest dose often 115 µM), for the others: at the top dose activity change, negative = inhibition, most hits filed as inhibitors; Fluorescence polarization, FITC-PTAP peptide / Tsg101 binding; active = well fitted inhibition curve with a large enough effect in the main read-out, with a control signal flat, not every such curve was filed as active; inconclusive = small, poorly fitted or top-dose-only effect, or effect the other way, or a change in a side signal; inactive = no such curve, though single readings can be large or run the other way; also: % of control where 0% means no effect
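Compounds were pin-transferred onto Tsg101 binding domain (10 uM final) in HEPES pH 7.5 buffer, then FITC-PTAP peptide was added at 50 nM final. After 20 min at RT, polarization reported peptide displacement across a qHTS concentration series.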
ALOX12 inh = ALOX12 (human) lipoxygenase inhibition; Potency, µM (series often up to 108 µM), for inactives: top-dose activity change, negative = inhibition, usual class: inhibitors; purified 12hLO, xylenol orange hydroperoxide absorbance; hit rate 1.1% among 580,000; active = well fitted curve in the direction sought with a large enough effect; inconclusive = small, poorly fitted or top-dose-only effect, or another doubt; inactive = no such curve, though single readings can be large; an effect the other way counts as inactive or inconclusive; also: % is scaled to controls: 0 for no effect and ±100 for the full control effect
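Hydroperoxide product was detected by ferrous iron/xylenol orange as the 573 to 405 nm absorbance ratio. Arachidonic acid at 40 uM (final) was turned over for 30 min at room temperature by 150 nM human 12hLO, pH 7.0 Hepes buffer, after 15 min compound preincubation.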
The depositor's hits bear a star; ! = not active in a repeat; [ ] = dose if it differs, or a comment. Only some compounds are listed: those with a hit (about 2.4% of all), similar ones and a draw of the others. Unless noted, calls follow the shape of the full dose curve. Potency is read from the fitted curve at half-maximal effect.

For Cc1ccc(NC(=O)CSc2ccccc2C(=O)Nc2ccc3c(c2)OCCCO3)cc1 the results were ALOX12 inh 10µM*.
Screening COc1ccccc1/C=C/C=C(/C#N)C(=O)Nc1ccccc1C(=O)O returned ALOX12 inh 7.1µM*.
For CCc1cc(C(c2ccc(OC)c(OC)c2)N2CCN(CC)CC2)c(NC(=O)c2ccco2)s1 (stereo unspecified) the results were ALOX12 inh 16µM*.
For CCOC(=O)c1c(NC(=S)Nc2ccccc2)sc(C)c1C the results were ClpP mod 4%, TDP1 block 5%, Rango-impB inh -1%, Rango dissoc inh 1%, TSG101-PTAP inh -9% and ALOX12 inh -26%.
COc1cc2cc(CN(Cc3nnnn3C3CCCC3)C3CCCC3)c(=O)[nH]c2cc1OC was read as TDP1 block 4%.
`CCOC(=O)C1CCCN(C(=O)/C=C/c2cccc([N+](=O)[O-])c2)C1` (stereo unspecified) gave ClpP mod 25µM*, TDP1 block 2%, Rango-impB inh inconclusive, Rango dissoc inh 8%, TSG101-PTAP inh -5% and ALOX12 inh 69%.
C=CCOc1ccc(Br)cc1/C=C1/SC(=Nc2ccc(C(=O)O)cc2)NC1=O was read as ClpP mod -1%, TDP1 block 79µM*, Rango-impB inh inconclusive, Rango dissoc inh -12%, TSG101-PTAP inh -20% and ALOX12 inh inconclusive.
Screening COc1cccc(C2c3cc4c(cc3OC(N3CCOCC3)C2C)OCO4)c1O (stereo unspecified) returned ClpP mod 8%, Rango-impB inh 1%, Rango dissoc inh 0%, TSG101-PTAP inh -4% and ALOX12 inh 32µM*.
CCn1cc(CN2CCC(n3nccc3NC(=O)c3ccccc3C)CC2)c(C)n1 was read as ClpP mod -5%, TDP1 block 1%, Rango-impB inh 1%, Rango dissoc inh 7%, TSG101-PTAP inh -2% and ALOX12 inh 2%.
For COC(=O)c1c(S(N)(=O)=O)c2ccccc2n1C the results were ClpP mod 28µM*, TDP1 block 6%, Rango-impB inh 0%, Rango dissoc inh 8%, TSG101-PTAP inh -9% and ALOX12 inh 0%.
For CCOCCCNc1nc2c(c(=O)n(C)c(=O)n2C)n1Cc1ccccc1Cl the results were ALOX12 inh 28%.
For O=S(=O)(c1ccc(F)c(F)c1)N1CCCC(Cn2c(C3CC3)nc3cccnc32)C1 (stereo unspecified) the results were ALOX12 inh 36%.
For COc1ccc(Nc2cnc3ccc(-c4ccc(F)cc4)nn23)cn1 the results were ALOX12 inh 50%[176 µM].
Screening O=C(NCCc1ccc(F)cc1)c1coc(=O)c(Br)c1 returned ClpP mod -4%, Rango-impB inh 0%, Rango dissoc inh 17%, TSG101-PTAP inh -3% and ALOX12 inh 4%.
For CCOCCCn1c(=NC(=O)c2cccnc2)c(C(=O)OCC)cc2c(=O)n3ccccc3nc21 the results were ClpP mod 20µM*!, TDP1 block 0%, Rango-impB inh inconclusive, Rango dissoc inh inconclusive, TSG101-PTAP inh -2% and ALOX12 inh inconclusive.
`Cc1ccc(Cl)cc1NC(=O)c1ccc(NC(=O)N2CCSc3ncccc32)cc1` gave ClpP mod 32µM*, TDP1 block 8% and ALOX12 inh -27%.
`CCOC(=O)CCNC(C)C1COc2ccccc2O1` (stereo unspecified) gave ClpP mod 6.3µM*, TDP1 block -10%, Rango-impB inh -4%, Rango dissoc inh 12%, TSG101-PTAP inh -7% and ALOX12 inh inconclusive.
For CC(=O)N(Cc1cccnc1)c1cccc(-c2nc3ccccc3s2)c1 the results were ClpP mod 14µM*, TDP1 block 7%, Rango-impB inh 4%, Rango dissoc inh -27%, TSG101-PTAP inh -4% and ALOX12 inh 0%.
`COc1cc(CNCc2c[nH]c3ccccc23)cc(OC)c1` gave ClpP mod 1%, TDP1 block 1%, Rango-impB inh 0%, Rango dissoc inh 16%, TSG101-PTAP inh 0% and ALOX12 inh inconclusive.
For O=C(c1ccc(F)cc1)N1CCC2(CC1)NC(=O)N(c1ccccc1Cl)N2 the results were ALOX12 inh 1.3µM*.
Screening Cc1oc(-c2ccccc2)nc1CC(=O)NCC1CCCN(C(C)C)C1 (stereo unspecified) returned ALOX12 inh 39%.
Screening Cc1ccc(C)c(S(=O)(=O)N(C)Cc2cccs2)c1 returned ClpP mod -7%, TDP1 block 79µM*, Rango-impB inh 1%, Rango dissoc inh 15%, TSG101-PTAP inh -2% and ALOX12 inh inconclusive.
Screening Cc1ccccc1CN1C[C@H](O)C[C@H]1c1nc(-c2cccnc2)no1 returned ALOX12 inh 4%[176 µM].
For N#Cc1c(-c2cccc(Br)c2)cc(-c2ccco2)[nH]c1=O the results were TDP1 block -5%, Rango-impB inh inconclusive, Rango dissoc inh inconclusive, TSG101-PTAP inh -2% and ALOX12 inh 18µM*.
C[C@H](C(=O)N1CCCC1)C1CC[C@@]2(C)Cc3sc(CS(=O)(=O)c4ccc(Cl)cc4)nc3[C@@H](C)[C@@H]2[C@H]1O (stereo partly specified) was read as ALOX12 inh 4%.
For CCCCCCCCC(=O)N/N=C(\C)c1ccc(O)cc1O the results were ClpP mod 32µM*, TDP1 block 0%, Rango-impB inh 5%, Rango dissoc inh 74%, TSG101-PTAP inh 0% and ALOX12 inh 21%.
`Cc1noc(C)c1COC(=O)c1ccc(-c2nc3ccccc3s2)s1` gave ClpP mod 20µM*, TDP1 block 2%, Rango-impB inh -4%, Rango dissoc inh 3%, TSG101-PTAP inh -3% and ALOX12 inh -6%.
`COc1ccc(NC(=S)N/N=C2\CC(C)(C)Oc3ccc(OC)cc32)cc1` gave ClpP mod -27%, TDP1 block 6%, Rango-impB inh 0%, Rango dissoc inh 0%, TSG101-PTAP inh -9% and ALOX12 inh inconclusive.
Screening C[C@@H]1CCC2[C@]3(C)COC(C)(C)O[C@H]3CC[C@]2(C)[C@@]12CCC1(COC(=O)C1)O2 (stereo partly specified) returned ALOX12 inh 21%.
`CN1Cc2cccn2CC1CNC(=O)c1nccn1C` (stereo unspecified) gave ALOX12 inh 184%.
